The target in one assay is SNRNP70. The assay can be described thus: pooled miR-30 sensor sort-seq; sequence = guide strand. The following applies: shRNA.
TATTCTTTTGATAGGTCCGTAC showed a sensor-assay potency score (higher = more potent) of -0.682.

In the case of TCGCTCGTGTTCGTACTCGATG, the sensor-assay potency score (higher = more potent) is -1.13.

Regarding TTGCTGTCGCCGCTCAATCTTT, the sensor-assay potency score (higher = more potent) was -1.5.

The next assay has as its target SNRPD1. Described as above. The settings on record: shRNA.
TGTGATTGTTCCATGGACCTGT: the sensor-assay potency score (higher = more potent) worked out at 1.16.

TAGATTTCACCTTAGGTTCAAC showed a sensor-assay potency score (higher = more potent) of -0.589.

In the case of TCATGCTGACATCCACACCTGT, the sensor-assay potency score (higher = more potent) is -0.408.

TTAAGATGTGTATTCATGCTGA: the sensor-assay potency score (higher = more potent) is -0.136.

In turn, TCTGGTAGAATAAAATACCGAA came in with a sensor-assay potency score (higher = more potent) of 0.138.

TTCTCTGTTCTTCAGGGTCATT came in with a sensor-assay potency score (higher = more potent) of -1.71.

In turn, TTCAACATCCACAAGTAGTGTA displayed a sensor-assay potency score (higher = more potent) of 0.419.

TACAGGTTCTCTGTTCTTCAGG returned a sensor-assay potency score (higher = more potent) of -0.643.

As for TCAACATCCACAAGTAGTGTAT, the sensor-assay potency score (higher = more potent) was -0.261.

Sequence TCTTCCTGCAACAGCTTCCCTT displayed a sensor-assay potency score (higher = more potent) of -1.09.

For the sequence TAGAATAAAATACCGAATGTTA, the sensor-assay potency score (higher = more potent) is -0.767.

For TATCCAGAGGTAAACTGTCTGG, the sensor-assay potency score (higher = more potent) is -1.01.

The target in another assay is SNTG1. The description is as above. The settings on record: shRNA.
TTGCTCGTGGTAGCAGAGCTGG gave a sensor-assay potency score (higher = more potent) of -1.52.

The sequence TAGCACACATGCATAGGTCTTG registered a sensor-assay potency score (higher = more potent) of 0.196.

Take TTGGAGCACATGCACAATCTTC: the sensor-assay potency score (higher = more potent) was -1.22.

Regarding TTTAATATTGTGCTTTGTGAGA, the sensor-assay potency score (higher = more potent) is -0.565.

TTATCTGTAGAATTGCATCTCC registered a sensor-assay potency score (higher = more potent) of 0.36.

With TTTGTTGCAGCATCAAAGCAGA, the sensor-assay potency score (higher = more potent) was -0.518.

Take TGAAGCACTGTTTCCGTCGGTC: the sensor-assay potency score (higher = more potent) was -0.425.

Take TAATGTGTCTGTATTGTTGGGA: the sensor-assay potency score (higher = more potent) turned out to be 0.882.

In the case of TTAGAGTCACTTCTTCTCCAGC, the sensor-assay potency score (higher = more potent) was -1.

Regarding TAGGTCTTGCACTGTATCCGTT, the sensor-assay potency score (higher = more potent) is -0.173.

As to TTGTCTTCTGATGGTCACCGTT, the sensor-assay potency score (higher = more potent) is -1.02.

For TGACTTTCTAGCACACATGCAT, the sensor-assay potency score (higher = more potent) was -0.281.

The target in the next assay is SNX19. Described as above. The following applies: shRNA.
The sequence TACTTCACAGTATAGAGTGTGT registered a sensor-assay potency score (higher = more potent) of -0.265.

In the case of TGAACTTTCGTAGATCTGGTTT, the sensor-assay potency score (higher = more potent) is -0.266.

For TTCTACTCTGTCACTGTCCATG, the sensor-assay potency score (higher = more potent) was -0.887.

TGAGGTGACAGCTCGATCCAGC gave a sensor-assay potency score (higher = more potent) of 0.362.

TAAAGGACTGATTATAACCGTA had a sensor-assay potency score (higher = more potent) of -0.44.

For TTTCCAGTAACTTTGTCTGTTT, the sensor-assay potency score (higher = more potent) was -0.546.

For TACTCTGTCACTGTCCATGTTT, the sensor-assay potency score (higher = more potent) was -0.134.

Regarding TTATTGAGGTGACAGCTCGATC, the sensor-assay potency score (higher = more potent) was -1.16.

As to TAGATCTGGTTTCTCCTCCAGA, the sensor-assay potency score (higher = more potent) is -0.172.

TAACTCTACTTCCCTGACCTGG had a sensor-assay potency score (higher = more potent) of -0.776.

TTAATATACAGCACTTCCCTGT: the sensor-assay potency score (higher = more potent) amounted to 0.105.

The sequence TTTCTTCACACATCCCACCCAA had a sensor-assay potency score (higher = more potent) of -0.125.

The values are drawn from the OligoGym collection.
Note: reference of the scale not given here.
